Measurements published in PubChem BioAssay (NCATS).
Several values for one entry are separate records, joined by “and”; a condition that tells them apart may be missing. Equal entries are not always repeated. Results filed as inconclusive are left out. A number with no mark means an inactive call. Activity calls are given as the source filed them. Calls follow the shape of the dose curve; as a rule, active = well fitted curve in the direction sought with a large enough effect; inconclusive = small, poorly fitted or top-dose-only effect, or another doubt; inactive = no such curve, though single readings can be large; an effect the other way counts as inactive or inconclusive.

experiment: Cell Viability - LYMP2-003 (AID 965); details: LYMP2-003 lymphoblastoid cell viability; series mostly up to 92.2 µM; activity change, negative = cytotoxicity: at the top concentration;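 also: cells exposed to compounds for 24 h before reading; nearly all actives have a fitted effect of over 50% in size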;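 as to activity change, negative = cytotoxicity: 0% = DMSO only and full effect = 92 µM tetraoctylammonium bromide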
Procedure, shortened: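 CellTiter-Glo luminescence (cellular ATP) after 24 h compound exposure at 37 C in complete medium; 2500 cells/well, 5 h settling beforehand. Concentration-response fitted to standard Hill equation for AC50. Tetraoctylammonium bromide served as positive control.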
Potency is read from the fitted curve at half-maximal effect.

| Compound | Potency | activity change, negative = cytotoxicity |
| --- | --- | --- |
| O=C(O)C(Cl)(Cl)Cl | inactive | – |
| O=C1CCO1 | – | 18.4% |
| O=C1C=CC(=O)C=C1 | – | 4.02% |
| COC1=CC(=O)O[C@@H](/C=C/c2ccccc2)C1 | – | 9.07% |
| COc1ccc2c(c1OC)C(=O)OC2C1c2cc3c(cc2CCN1C)OCO3 (stereo not given) | – | 18% |
| O=[N+]([O-])c1ccc(F)c([N+](=O)[O-])c1 | – | -4.84% |
| [Cl-].[Cl-].[Hg+2] | 0.794 µM (active) | – |
| CC(C)Nc1ccc(Nc2ccccc2)cc1 | 39.8 µM (active) | – |
| O=C1C2CC=CCC2C(=O)N1SC(Cl)(Cl)Cl (stereo not given) | 12.6 µM (active) | – |
| C[C@]12CCC(=O)C[C@@H]1CC[C@@H]1[C@@H]2CC[C@]2(C)[C@@H](O)CC[C@@H]12 | – | 9.68% |
| C=CCN=C=S | – | 16.2% |
| [O]=[Cr](=[O])([OH])[O][Cr](=[O])(=[O])[OH] | 12.6 µM (active) and 20 µM (active) and 7.94 µM (active) | – |
| [O]=[Cd] | – | 5.11% |
| O=C/C=C/c1ccccc1 | inactive | – |
| Oc1cc(Cl)c(Cl)cc1Cl | – | 27.3% |
| S=C=S | – | 7.52% |
| ClCC1CO1 (stereo not given) | – | 19.9% |
| CCOC(=O)c1ccccc1C(=O)OCC | inactive | – |
| CCCCCCCCOC(=O)c1ccccc1C(=O)OCCCCCCCC | – | 5.66% |
| CC(C)(C)c1cc(O)ccc1O | – | -20.8% |
| O=[N+]([O-])c1ccccc1 | – | 6.57% |
| Clc1ccccc1Cl | – | 27.7% |
| ClC=C(Cl)Cl | – | 10.9% |
| ClC(Cl)(Cl)Cl | inactive | – |
| C[C@H]1CCC[C@H](O)CCCCCc2cc(O)cc(O)c2C(=O)O1 | – | -5.89% |
| O=CC=O | – | -8.35% |
| CCCCCl | – | 8.99% |
| O=Cc1ccco1 | – | 0.673% |
| NNC(N)=O | – | 5.43% |
| CC(C)CCON=O | – | 4.94% |

experiment: Cell Viability - LYMP2-004 (AID 966); details: LYMP2-004 lymphoblastoid cell viability, qHTS; series mostly up to 92.2 µM; activity change, negative = cytotoxicity: at the top concentration; also: nearly all actives have a fitted effect of over 65% in size;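 as to activity change, negative = cytotoxicity: plate controls were DMSO only for no effect and tetraoctylammonium bromide control for full effect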
Procedure, shortened: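 Cells seeded 2500/well, rested 5 hr at 37 C, dosed across a concentration series, incubated 24 hr at 37 C, then CellTiter-Glo added for 30 min at room temperature and luminescence read. Hill fitting gave AC50.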

| Compound | Potency | activity change, negative = cytotoxicity |
| --- | --- | --- |
| O=C(O)C(Cl)(Cl)Cl | inactive | – |
| C[C@H]1CC[C@@H]2[C@@H](C)[C@H]3[C@H](C[C@H]4[C@@H]5CC=C6CC(O[C@@H]7O[C@H](CO)[C@H](O)[C@H](O[C@@H]8O[C@H](CO)[C@@H](O)[C@H](O)[C@H]8O)[C@H]7O[C@H]7O[C@@H](C)[C@H](O)[C@@H](O)[C@H]7O)CC[C@]6(C)[C@H]5CC[C@]34C)N2C1 (stereo not given in full) | 50.1 µM (active) | – |
| O=C1CCO1 | – | 20.2% |
| COC1=CC(=O)O[C@@H](/C=C/c2ccccc2)C1 | – | -2.81% |
| COc1ccc2c(c1OC)C(=O)OC2C1c2cc3c(cc2CCN1C)OCO3 (stereo not given) | – | 9.43% |
| O=[N+]([O-])c1ccc(F)c([N+](=O)[O-])c1 | – | -4.5% |
| [Cl-].[Cl-].[Hg+2] | 0.251 µM (active) | – |
| CC(C)Nc1ccc(Nc2ccccc2)cc1 | 39.8 µM (active) | – |
| O=C1C2CC=CCC2C(=O)N1SC(Cl)(Cl)Cl (stereo not given) | 10 µM (active) | – |
| C[C@]12CCC(=O)C[C@@H]1CC[C@@H]1[C@@H]2CC[C@]2(C)[C@@H](O)CC[C@@H]12 | – | -0.791% |
| C=CCN=C=S | – | -9.04% |
| [O]=[Cr](=[O])([OH])[O][Cr](=[O])(=[O])[OH] | 10 µM (active) and 15.8 µM (active) and 6.31 µM (active) | – |
| [O]=[Cd] | – | 5.69% |
| O=C/C=C/c1ccccc1 | inactive | – |
| Oc1cc(Cl)c(Cl)cc1Cl | – | 10.7% |
| S=C=S | – | 28.3% |
| ClCC1CO1 (stereo not given) | – | 3.14% |
| CCOC(=O)c1ccccc1C(=O)OCC | inactive | – |
| CCCCCCCCOC(=O)c1ccccc1C(=O)OCCCCCCCC | – | -0.982% |
| CC(C)(C)c1cc(O)ccc1O | 39.8 µM (active) | – |
| O=[N+]([O-])c1ccccc1 | – | -29.3% |
| Clc1ccccc1Cl | – | 28.3% |
| ClC=C(Cl)Cl | – | -1.63% |
| ClC(Cl)(Cl)Cl | inactive | – |
| C[C@H]1CCC[C@H](O)CCCCCc2cc(O)cc(O)c2C(=O)O1 | – | -20% |
| O=CC=O | – | 1.26% |
| CCCCCl | – | -5.83% |
| O=Cc1ccco1 | – | -3.74% |
| NNC(N)=O | – | 23.6% |
| CC(C)CCON=O | – | -4% |
